Experimental data: PubChem BioAssay AID463173 (ICCB-Longwood Screening Facility, Harvard Medical School, 2010)
Screen size: about 52,000 compounds; about 1,700 (3.3%) were called active. What follows is part of a selection rich in actives, with near analogues and random picks from the rest. Values without a mark were called inactive. Cut-off read from the data, not from the text of the source: active = survival mostly below about 52% (no sharp cut-off); inactive = mostly above about 56%.

system: Wild type; assay: S. aureus survival, RN4220 and DeltatarO strains – OD600, teichoic acid synthesis inhibitors, primary screen (AID 463173); details: S. aureus RN4220 wild type/DeltatarO growth, OD600, 18 h, hits give low values, screened at 18.75 µg/mL (by protocol)

| SMILES | survival |
| --- | --- |
| Cc1cccc(Oc2coc3cc(OCC(=O)NC4CCCCC4)ccc3c2=O)c1 | 80% |
| Oc1ccc(NCc2ccc(OCc3ccccc3Cl)cc2)cc1 | -4% (active) |
| Cc1cc(=O)n(Cc2ccc(Cl)cc2)c2c1c(C)nn2-c1ccccc1 | 131% |
| COc1ccc(C2C=C(c3ccccc3)Nc3nc(NS(=O)(=O)c4ccc(Cl)cc4)nn32)cc1 (configuration not stated) | 0% (active) |
| CC(C)C(=O)Nc1ccc2nc(SCCOc3ccccc3)sc2c1 | 93% |
| Cc1cccc(N2CCN(C(=O)Cn3c(=O)c4cccn4c4ccc(F)cc43)CC2)c1C | 85% |
| CCCCCOc1ccc(/C=C/C(=O)Nc2sc(C)c(C)c2C(=O)OCC)cc1OC | 132% |
| CC(=O)Nc1nonc1-c1nnc(SCC(=O)Nc2ccccc2)n1-c1ccccc1 | 51% |
| O=C(c1[nH]c2ccccc2c1Sc1ccc(Cl)cc1)N1CCCCC1 | 48% |
| Cc1ccc(NC(=O)CCc2c(C)nn(-c3ccc(N4CCCCC4)nn3)c2C)cc1F | 146% |
| Cc1c(Cl)cccc1NC(=O)C(CCS(C)(=O)=O)N1Cc2ccccc2C1=O (configuration not stated) | 74% |
| CC(C)OCCCNC(=O)Cc1ccc(NC(=O)N2CCCCc3ccccc32)cc1 | 77% |
| COc1cc(Cl)c(C)cc1NC(=O)Cn1cc(S(=O)(=O)N2CCN(c3ccccc3F)CC2)c2ccccc2c1=O | 68% |
| COc1ccccc1NC(=O)c1cn(-c2ccccc2)nc1-c1ccccc1 | 81% |
| COc1cccc(C2C=C(c3ccc(C)cc3)Nc3c(C(=O)Nc4ccc(F)cc4)cnn32)c1OC (configuration not stated) | -3% (active) |
| CC1=C(C#N)c2nc(N)c(C#N)c(C)c2/C1=C\c1cccnc1 | 83% |
| CCCc1nn2c(=O)cc(COC(=O)c3cccc(NC(=O)COc4ccc(F)cc4)c3)nc2s1 | 80% |
| COc1ccc2[nH]c(=O)c(CN(CCCN3CCOCC3)C(=O)Nc3ccccc3)cc2c1 | 102% |
| O=C(Cn1nc(Cc2cccnc2)c2ccccc2c1=O)N1CCN(c2ccc(F)cc2)CC1 | 89% |
| CC(=O)Nc1cccc(NC(=O)c2c(-c3ccccc3)c(-c3ccccc3)nn(C)c2=O)c1 | 85% |
| Cc1ccc(N(Cc2cccs2)C(=O)c2ccccc2[N+](=O)[O-])cc1 | 82% |
| O=S1(=O)CCC(c2ccccc2)C1 (configuration not stated) | 100% |
| CC(C)c1ccc(NC(=O)c2cc3c(=O)oc4ccccc4c3s2)cc1 | 87% |
| O=C(c1ccc(F)cc1)n1nc(-c2ccc(Cl)cc2)nc1NCc1ccco1 | 76% |
| CC(C)c1cc2cc(/C=C/C(=O)O)c(O)cc2o1 | 39% |

| SMILES | survival |
| --- | --- |
| Cn1c(-c2ccccc2)nc2cc(N)ccc21 | 105% |
| COCCCN(Cc1ccco1)C(=O)c1cc2c(s1)-c1ccccc1OC2 | 12% (active) |
| O=C(Cc1ccccc1)NC1CC(=O)N(c2ccccc2)C1 (configuration not stated) | 76% |
| COc1ccc(-c2nc3c4ccccc4n(CC(=O)N4CCN(c5ccccc5F)CC4)c(=O)n3n2)cc1 | 91% |
| CCOC(=O)c1ccc(NC(=O)CSc2ccc(-c3ccccn3)nn2)cc1 | 90% |
| O=C(O)c1ccc(NCc2nc3ccccc3n2CCOc2ccccc2Cl)cc1 | 88% |
| CCS(=O)(=O)NCCc1csc2nc(-c3ccc(C)cc3)nn12 | 59% |
| CCc1ccc(NC(=O)CC(NCc2cccnc2)C(=O)O)cc1 (configuration not stated) | 74% |
| COC(=O)c1cc2oc3ccccc3c2n1CC(=O)Nc1ccc(C)cc1C | 86% |
| COc1cccc(N2CCN(C(=O)c3c4c(nc5ccccc35)C(=O)N(C3CCCCC3)C4)CC2)c1 | 88% |
| CCOc1ccc(NC(=O)/C(C#N)=C\c2cc(C)n(C)c2C)cc1 | 103% |
| Cc1ccc(OCCn2c(CNc3ccccc3C)nc3ccccc32)cc1 | 57% |
| CC1CCN(C(=O)Cn2ncc3c4ccccc4n(Cc4ccc(Cl)cc4)c3c2=O)CC1 | 95% |
| COc1ccccc1NC(=O)C1=C(C)Nc2c(C(=O)Nc3ccc(C)cc3)cnn2C1c1cccc(OC)c1OC (configuration not stated) | 14% (active) |
| COCCCNC(=O)CSc1nc2cc3c(cc2c(=O)n1CCCCCC(=O)NCc1ccc(OC)cc1)OCO3 | 1% (active) |
| O=C(Cn1cnc2onc(-c3ccc(F)cc3)c2c1=O)N1CCN(c2ccccc2F)CC1 | 71% |
| COC(=O)C1=C(c2ccccc2)c2ccccc2S(=O)(=O)N1CC(=O)Nc1cc(C)ccc1C | 77% |
| CC(C)CNS(=O)(=O)c1ccc(S(=O)(=O)N2CCCN(Cc3ccccc3)C2)cc1 | 97% |
| CCCCCn1c(CCCNC(=O)c2cccc(C)c2)nc2ccccc21 | 50% |
| Cc1oc2ncn(CC(C)C)c(=O)c2c1C(=O)NCCCN(C)Cc1ccccc1 | 76% |
| O=C(Nc1cc2c(cc1C(=O)c1ccccc1)OCCO2)c1ccc(Br)cc1 | 86% |
| CCc1ccccc1Nc1ncnc2c1nc1n2CCCC1 | 71% |
| Fc1ccc(C(Nc2ccccc2Cl)c2nnc(-c3ccccc3Cl)o2)cc1 (configuration not stated) | 89% |
| CCOc1ccc(S(=O)(=O)Nc2cccc(-c3ccc(OCC)nn3)c2)cc1 | 71% |
| O=C(c1noc2c1CCCCC2)N1CCN(c2ccc(Cl)cc2)CC1 | 73% |

| SMILES | survival |
| --- | --- |
| CCOC(=O)c1cnc2cc(C(F)(F)F)ccc2c1N1CCN(c2ccc(F)cc2)CC1 | 58% |
| Cc1ccc(NC(=O)CN2CCSc3ccc(S(=O)(=O)N4CCCC4)cc32)cc1 | 98% |
| COc1ccc(S(=O)(=O)N/N=C(/C2CCCCC2)C(F)(F)F)cc1 | 111% |
| CCc1ccc(N2CCn3c2nc2c3c(=O)n(C/C=C/c3ccccc3)c(=O)n2C)cc1 | 79% |
| Cc1cc(C)cc(-n2ccnc(NCCc3ccccc3)c2=O)c1 | 75% |
| CC1(C)O[C@H]2[C@@H](O1)[C@@H](C(=O)Nc1ccc(F)c(F)c1)O[C@@H]1OC(C)(C)O[C@@H]12 | 106% |
| Cc1cccc(C(=O)Nc2nc(-c3nnn(-c4cc(F)ccc4F)c3C)ns2)c1 | 133% |
| CNS(=O)(=O)c1cn(CC(=O)Nc2ccc(F)cc2F)cc1S(=O)(=O)NC | -3% (active) |
| CC(=O)N(Cc1cccnc1)c1nc2c(C)c(C)ccc2s1 | 71% |
| c1ccc(-n2ncc3c(NC4CCCC4)ncnc32)cc1 | 121% |
| Cc1ccccc1C(=O)Nc1sc2c(c1C(=O)N1CCCCC1)CCC(C(C)(C)C)C2 (configuration not stated) | 1% (active) |
| CCOC(=O)c1ccc(N2C(=O)c3n[nH]c(C)c3C2c2ccc(C(C)(C)C)cc2)cc1 (configuration not stated) | 81% |
| COc1ccc(C(=O)N2CCN(C(=O)COc3ccccc3)CC2)cc1OC | 79% |
| Cc1ccc(Cl)cc1N1CCN(C(=O)c2cc(S(=O)(=O)N3CCCC3)c[nH]2)CC1 | 77% |
| CCOC(=O)c1cnc2ccc(C)cc2c1Nc1ccc(N(CC)CC)cc1 | -2% (active) |
| CCN(CC)CCn1c(-c2ccccc2)csc1=Nc1ccccc1 | 45% |
| Cc1cccc(CNC(=O)c2ccc3oc(=O)n(Cc4ccccc4)c3c2)c1 | 60% |
| COc1cccc(CNC(=O)c2ccc(NC(=O)N3CCCCc4ccccc43)cc2)c1OC | 73% |
| COc1ccc(C(=O)CSc2nc3cc(C(=O)NC4CCCC4)ccc3c(=O)n2CC2CCCO2)cc1 (configuration not stated) | 76% |
| Clc1ccccc1CSc1nnc(C2CCNCC2)o1 | 95% |
| Cn1c(-c2ccc3c(c2)OCO3)cnc1NCc1cc(Cl)ccc1O | 112% |
| COc1cccc(N2CC(NC(=O)c3ccco3)CC2=O)c1 (configuration not stated) | 10% (active) |
| CCN(C(=O)c1cc2c(=O)n(CC)c3ccccc3c2s1)c1cccc(C(F)(F)F)c1 | 89% |
| COc1ccc(-c2n[nH]c3c2C(c2ccc(Cl)cc2Cl)NC3=O)cc1 (configuration not stated) | 0% (active) |
| COc1ccc(/C=C/c2nc(-c3ccccc3O)n(-c3ccccc3)n2)cc1OC | 8% (active) |

| SMILES | survival |
| --- | --- |
| COC(=O)c1ccccc1NC(=O)c1ccc(COc2ccccc2Cl)o1 | 68% |
| COc1ccc(-n2c(-c3ccc(F)cc3)cn3c4c(=O)n(C)c(=O)n(C)c4nc23)cc1 | 63% |
| O=C(Nc1nnc(S(=O)(=O)N2CCCc3ccccc32)s1)c1ccccc1 | 31% |
| COc1ccc(CCNC(=O)C(=O)NCC(c2ccc3c(c2)OCO3)N2CCOCC2)cc1 (configuration not stated) | 0% (active) |
| CN(C)S(=O)(=O)Nc1ccc(-c2cn3ccsc3n2)cc1 | 14% (active) |
| Cc1ccccc1-c1nc(CS(=O)CC(=O)NCCc2ccc(Cl)cc2)c(C)o1 (configuration not stated) | 128% |
| Cc1ccccc1Nc1c(-c2cccc(Cl)c2)nc2ncccn12 | 83% |
| COC(=O)CCc1sc(Nc2ccc(OC)cc2)nc1-c1ccc(OC)cc1 | 77% |
| Fc1ccc(-c2nc(Nc3cccc(C(F)(F)F)c3)nc3c2COc2ccccc2-3)cc1 | 56% |
| Cc1ccc2nc(NN)nc(-c3ccccc3)c2c1 | 100% |
| COC(=O)c1ccc(CSc2nc3c([nH]c4ccccc43)c(=O)n2-c2cccc(Cl)c2)o1 | 71% |
| CNc1nc(OCC#N)nc(N2CCCCC2)n1 | 119% |
| N#Cc1c(-n2ncnc2-c2ccc(F)cc2)sc2c1CCCCC2 | -2% (active) |
| O=C(NC1CCCCCC1)c1ccc(CS(=O)c2ccc(Br)cc2)o1 (configuration not stated) | 94% |
| O=C(O)c1ccc(Cn2cnc3cccnc32)cc1 | 55% |
| CCCCNC(=O)CSc1c2c(nc3ccc(Cl)cc13)CCCC2 | 66% |
| Cc1ccc(CS(=O)(=O)c2ncc(Cl)c(C(=O)Nc3nc4ccc(C)cc4s3)n2)cc1 | 26% |
| Cc1ccc(-n2ncc3c(NC(C)c4ccccc4)ncnc32)cc1 (configuration not stated) | 73% |
| CC(=O)Nc1ccc(NC(=O)CSc2nc3ccccc3nc2N2CCC(C)CC2)cc1 | 80% |
| CCOc1ccc(CN2CCN(Cc3ccc4c(c3)c3ccccc3n4CC)CC2)cc1 | -1% (active) |
| CN(C)c1ncnc(Cl)c1N | 101% |
| COc1ccc(C(=O)Nc2ccc(-c3nnc4n3CCCCC4)cc2)cc1 | -3% (active) |
